Nrf2 block = blocks Nrf2 signaling; hit rate 2.1% among 360,000; A549 ARE-Fluc reporter, luciferase luminescence, 18-24 h; Potency, µM (titrated, usually from 46 µM), actives largely listed as inhibitors; AID 504444; further: nearly all actives have a fitted effect of over 60% in size
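Two sequential reads on A549 ARE_Fluc cells exposed to compound for 18-24 h: a CellTiter-Fluor fluorescence read for viability, then a luciferase luminescence read for Nrf2/ARE activity.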
S2 tox = reduces viability in counter-screen for ATXN expression inhibitors | S2 cells (HEK-293 line with an ATXN2-luciferase reporter) viability, CellTiter-Fluor protease fluorescence, 24 h | Potency, µM (series often up to 56.7 µM), hits mostly cytotoxic | hit rate 0.49% among 400,000 | AID 651635; further: nearly all actives have a fitted effect of over 40% in size
HepG2 tox = counter-screen for TGF-b inhibitors: cytotoxicity in HepG2 cells. HepG2 CAGA-GFP viability, ATP luminescence, 18 h. hit rate 0.76% among 410,000. Potency, µM (doses to about 46.1 µM), hits mostly cytotoxic
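HepG2 CAGA-GFP cells (1000/well, DMEM with 1% FBS) received compound, then TGF-beta at 500 pg/mL final, and were incubated 18 hours at 37 degrees C. Viability was read by CellTiter-Glo luminescence. Media-only wells were set as complete cell-killing and DMSO as no toxicity.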
ATXN2 expr inh = reduces ATXN2 reporter expression in HEK-293 cells | hit rate 0.72% among 360,000 | HEK-293 ATXN2-luciferase reporter, luminescence, 24 h | AID 1745845 | Potency, µM (series often up to 57 µM), most hits filed as inhibitors; further: nearly all actives have a fitted effect of over 55% in size
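qHTS (up to 57 uM final) was run with 24 h compound exposure of reporter cells at 37 °C. Each well was multiplexed: SteadyGlo luminescence measured ATXN2-luciferase expression after a fluorogenic Gly-Phe-AFC viability readout (25 uM final).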
TGFb inhibitor = TGF-b pathway inhibition; HepG2 CAGA-GFP TGF-b/SMAD3 reporter, GFP fluorescence, 18 h; TGF-beta stimulated, 500 pg/mL final; Potency, µM (titrated, usually from 46.1 µM), most hits filed as inhibitors; AID 588855; hit rate 1.2% among 410,000; further: nearly all actives have a fitted effect of over 65% in size
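Using HEPG2 CAGA-GFP reporter cells at 1000 cells/well, we pinned test compounds, stimulated with recombinant TGF-beta (500 pg/mL final) and measured total well GFP after 18 h.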
A549 viability = A549 cytotoxicity, counter-screen for Nrf2 inhibitors; A549 ARE-Fluc cells, CellTiter-Fluor viability, 18-24 h; Potency, µM (highest dose often 46 µM), hits mostly inhibitors; hit rate 0.16% among 390,000; AID 504648
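Cytotoxicity counterscreen: CellTiter-Fluor fluorescence was measured in A549 ARE_Fluc cells after 18-24 h of compound exposure in a concentration series. The subsequent BugLite luminescent read reports ARE-luciferase activity.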
Large screens that a line does not name were inactive; ! = not active in a repeat. This is a sample that favours compounds with a hit; in the whole collection about 3.8% have one here. The call rests on the fitted dose curve; in most records, active means well fitted curve in the direction sought with a large enough effect; inconclusive means small, poorly fitted or top-dose-only effect, or another doubt; inactive means no such curve, though single readings can be large; an effect the other way counts as inactive or inconclusive.

C/C(=N\NC(=O)c1nnn(-c2nonc2N)c1-c1ccc2c(c1)OCO2)c1ccc(C)cc1	none
O=C(Nc1ccccc1C(=O)NCCc1ccccc1)c1cnccn1	Nrf2 block inconclusive
O=C1CCCC[C@@H](O)[C@H](O)C[C@H](c2ccccc2)O1	none (no result: Nrf2 block, HepG2 tox, TGFb inhibitor, A549 viability)
O=C(COc1ccc(Cl)cc1)Nc1ccc(C(=O)NCc2cccnc2)cc1	Nrf2 block 21µM
COc1ccc(CNC(=O)C2CCC(=O)N(CCCN3CCCC3=O)C2)c(OC)c1 (centres undefined)	none
CC(C)(C)c1ccc(C2CC2C(=O)N/N=C\c2ccc[nH]2)cc1 (centres undefined)	Nrf2 block 1.6µM, S2 tox inconclusive, ATXN2 expr inh inconclusive, TGFb inhibitor inconclusive, A549 viability 5.8µM
CCOC(=O)c1cnc(Nc2nc3ccccc3o2)nc1C	ATXN2 expr inh 2.8µM (no result: Nrf2 block)
CC(OC(=O)CNC(=O)C12CC3CC(CC(C3)C1)C2)C(=O)Nc1ccc(S(N)(=O)=O)cc1 (centres undefined)	none
COc1ccc(S(=O)(=O)N2CCC[C@H]2C(=O)N2CCC[C@H]2C(=O)NCc2ccc(F)cc2F)cc1C	S2 tox 25.1µM, ATXN2 expr inh inconclusive (no result: Nrf2 block, HepG2 tox, TGFb inhibitor, A549 viability)
Cc1ccsc1/C=N/NC(=O)C(O)c1ccccc1 (centres undefined)	none
CCOC(=O)c1ccc(NC(=O)CN2C(=O)C(C)(C)c3ccccc32)cc1	S2 tox inconclusive (no result: Nrf2 block)
COc1ccc(OC)c(NC(=O)Nc2nc(C(N)CCc3ccccc3)cs2)c1 (centres undefined)	HepG2 tox 15.8µM, ATXN2 expr inh inconclusive, TGFb inhibitor inconclusive (no result: Nrf2 block, S2 tox, A549 viability)
CCOC(=O)c1[nH]c(C)c(C(=O)OCC(=O)NCc2ccc(OC)c(OC)c2)c1C	Nrf2 block inconclusive (no result: ATXN2 expr inh)
CCN(CC)CCC(c1ccc2c(c1)OCO2)c1c(OC)cc(OC)c2ccc(=O)oc12 (centres undefined)	S2 tox 10µM, A549 viability 16µM
C=C1[C@@H](O)[C@H](CC(C)C)N(Cc2ccccc2Br)S1(=O)=O	Nrf2 block inconclusive, HepG2 tox 10µM, TGFb inhibitor 8.9µM (no result: S2 tox)
CC(C)c1ccc(NC(=O)CSC2=Nc3ccccc3C3=NC(CCC(=O)NCc4ccco4)C(=O)N23)cc1 (centres undefined)	none (no result: Nrf2 block, S2 tox, ATXN2 expr inh)
O=C(CSc1n[nH]c(=O)n1-c1ccccc1)N1CCOCC1	none
O=C(NCc1cccnc1)C1CCN(C(=O)c2ccc(Cl)cc2Cl)CC1	none
c1ccc(CSc2nc3ccccc3[nH]2)cc1	none
Cc1cccc(N(C)S(=O)(=O)c2c(C)[nH]c(C)c2C(=O)N2CCCC2)c1	none
Cc1cc(NC(=O)CS(=O)(=O)c2cn(Cc3ccc(F)cc3)c3ccccc23)no1	Nrf2 block 21µM, ATXN2 expr inh inconclusive
CCOc1c(OC)cccc1C1CC(=O)Nc2cc3c(cc21)OCCO3 (centres undefined)	none
Cc1cccc(Nc2nc(N)c([N+](=O)[O-])c(N3CCCC(C)C3)n2)c1 (centres undefined)	Nrf2 block 16µM, S2 tox inconclusive, ATXN2 expr inh inconclusive, TGFb inhibitor inconclusive
CCC1CCCCN1CCCNC(=O)c1ccc2c(c1)N(Cc1ccccc1F)C(=O)c1ccccc1S2(=O)=O (centres undefined)	Nrf2 block inconclusive, ATXN2 expr inh inconclusive, TGFb inhibitor 11.2µM, A549 viability inconclusive
COc1ccc(CCNC(=O)CNS(=O)(=O)c2ccc(F)c(Cl)c2)cc1OC	S2 tox inconclusive
COC(=O)C1=C(C)NC(=S)N(C(C)=O)C1c1ccc(OC)c(OC)c1 (centres undefined)	Nrf2 block 15µM, TGFb inhibitor inconclusive
CC(C)=CCC/C(C)=C/CNC(=O)C[C@H]1C[C@H](C(=O)N2CCCCC2)[C@@]2(C)c3[nH]c4cc(CCC(=O)N(C)C)ccc4c3CCN2C1=O	Nrf2 block inconclusive, S2 tox 32µM, ATXN2 expr inh inconclusive, TGFb inhibitor inconclusive
COc1ccc(C2CC(c3cccs3)=NN2C(=O)CSc2nc3c(cnn3-c3ccccc3)c(=O)[nH]2)cc1 (centres undefined)	Nrf2 block 16µM
Cc1ccc(S(=O)(=O)N(C)C)cc1NC(=O)CN1C(=O)NC2(CCCc3ccccc32)C1=O (centres undefined)	S2 tox inconclusive
CCCn1c(Nc2nc3ccccc3n2C)nc2ccccc21	Nrf2 block inconclusive, S2 tox inconclusive, HepG2 tox 7.1µM, ATXN2 expr inh inconclusive, A549 viability inconclusive
COc1ccc(OC)c(NC(=O)Cn2c(=O)cc(C)c3c(C)nn(-c4cccc(Cl)c4C)c32)c1	Nrf2 block 21µM, TGFb inhibitor inconclusive, A549 viability inconclusive (no result: S2 tox, ATXN2 expr inh)
O=C(NCc1ccncc1)C1Cc2c(-c3ccccc3Oc3ccccc3)ccnc2O1 (centres undefined)	S2 tox inconclusive, TGFb inhibitor 14µM (no result: Nrf2 block, A549 viability)
O=C(COc1ccc(Br)cc1CO)N1CCCc2ccccc21	none
COc1ccc(CC(N)c2csc(NC(=O)c3ccccc3)n2)cc1 (centres undefined)	S2 tox inconclusive (no result: Nrf2 block, A549 viability)
Cc1cc(C)cc(NC(c2cccc(Cl)c2)c2nnc(-c3ccccc3)o2)c1 (centres undefined)	TGFb inhibitor inconclusive
COc1cc(C(=O)Oc2cccc(Nc3ncnc4ccccc34)c2)cc(OC)c1OC	Nrf2 block 15µM, S2 tox inconclusive, ATXN2 expr inh inconclusive, TGFb inhibitor inconclusive
COc1ccc2[nH]c(=O)c(CNc3ccccc3)cc2c1	Nrf2 block inconclusive
Cc1ccc(S(=O)(=O)Nc2cccc3ncccc23)s1	Nrf2 block 15µM, S2 tox inconclusive, ATXN2 expr inh inconclusive, TGFb inhibitor inconclusive, A549 viability inconclusive
Oc1ccc(N2CCN(c3ncnc4sc(-c5ccccc5)cc34)CC2)cc1	Nrf2 block 20.6µM, ATXN2 expr inh inconclusive
C=C1CCC[C@]2(C)C[C@H]3OC(=O)C(CNC(C)CCCC(C)C)[C@H]3CC12 (some centres undefined)	S2 tox inconclusive, ATXN2 expr inh inconclusive, TGFb inhibitor 11µM
CC1(c2nnc(-c3cccc(Cl)c3)o2)CC(c2ccc(Cl)cc2)=NO1 (centres undefined)	TGFb inhibitor 16µM
O=C(NCCCN1CCOCC1)c1ccc(Br)cc1	none (no result: Nrf2 block)
COC(=O)CN1C(=O)N/C(=C/c2ccccc2OC)C1=O	Nrf2 block inconclusive (no result: ATXN2 expr inh)
COCCn1c(-c2ccccc2)csc1=Nc1cccnc1	TGFb inhibitor inconclusive
CN1CCN(C(=O)c2ccc(Oc3ccc([N+](=O)[O-])cc3)cc2)CC1	none
COc1ccccc1CNc1nc(NC(C)C)nc2ccsc12	TGFb inhibitor inconclusive (no result: Nrf2 block, A549 viability)
COc1cc2c(cc1OC)C1(Nc3c-2c(Cc2ccccc2)nn3-c2ccccc2)C(=O)Nc2ccccc21 (centres undefined)	Nrf2 block 12µM, S2 tox inconclusive, TGFb inhibitor inconclusive, A549 viability inconclusive
Fc1ccc(Nc2nc(NCc3ccccc3)nc3ccsc23)cc1	S2 tox inconclusive, HepG2 tox 13µM, ATXN2 expr inh inconclusive, TGFb inhibitor inconclusive (no result: Nrf2 block, A549 viability)
c1ccc(CN2CCC(Nc3nc(-c4ccccc4)nc4ccccc34)CC2)cc1	Nrf2 block inconclusive, S2 tox inconclusive, ATXN2 expr inh inconclusive, TGFb inhibitor inconclusive, A549 viability inconclusive

High-throughput results deposited in PubChem BioAssay by National Center for Advancing Translational Sciences (NCATS).
